VDR inh: vitamin D3 receptor (human) inhibition; VDR-SRC2-3 peptide fluorescence polarization, 2 h; Potency, µM, without a hit: max response, negative = inhibition, hits mostly inhibitors; hit rate 0.93% among 400,000; AID 504847; further: on the % scale 0 is the no-effect control and ±100 the full control effect
Target sequence (P11473 whole entry, looked up): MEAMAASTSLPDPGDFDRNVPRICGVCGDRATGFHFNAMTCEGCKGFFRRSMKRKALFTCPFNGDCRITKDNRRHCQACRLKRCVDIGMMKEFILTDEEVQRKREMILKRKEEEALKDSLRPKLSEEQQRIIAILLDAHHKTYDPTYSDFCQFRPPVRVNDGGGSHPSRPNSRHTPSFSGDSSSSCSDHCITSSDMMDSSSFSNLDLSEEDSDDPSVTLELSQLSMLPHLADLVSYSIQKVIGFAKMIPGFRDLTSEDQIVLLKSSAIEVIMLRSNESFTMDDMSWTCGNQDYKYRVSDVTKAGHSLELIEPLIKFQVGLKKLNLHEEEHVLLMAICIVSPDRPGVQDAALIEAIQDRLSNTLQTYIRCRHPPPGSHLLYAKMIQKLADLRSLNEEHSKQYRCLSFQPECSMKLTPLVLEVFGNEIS
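Fluorescence polarization assay measuring small-molecule disruption of VDR binding to the coregulator peptide SRC2-3. Compounds were pin-transferred (23 nl) into the reagent mix and incubated 2 h at room temperature before reading.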
Tb PFK inh-1: blocks T. brucei phosphofructokinase | O15648 | T. brucei PFK, ADP-Glo luminescence | Potency, µM (highest dose often 57.5 µM), without a hit: top-dose activity, negative = inhibition, actives largely listed as inhibitors | hit rate 0.17% among 330,000;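 further: 0% = uninhibited 1x PFK enzyme wells and -100% = no-enzyme wells; nearly all actives have a fitted effect of over 60% in size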
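ADP-Glo luminescence quantified ADP after 45 min at room temperature, with 1.25 nM T. brucei PFK, 0.1 mM ATP and 0.5 mM fructose-6-phosphate in pH 8.0 TEA buffer. qHTS titrations up to 57 µM; curves classified by quality.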
PLK1 PBD inh: PLK1 (human) polo-box domain binding inhibition; P53350; Plk1 PBD binding of FITC phosphopeptide, fluorescence polarization; Potency, µM, without a hit: max response, negative = inhibition, usual class: inhibitors; hit rate 2.8% among 360,000; AID 720504; further: series mostly up to about 57 µM; on the % scale 0 is the no-effect control and ±100 the full control effect; nearly all actives have a fitted effect of over 65% in size
BRCA1 expr act: BRCA1 expression activation; MCF7-BRCA1-FFLuc reporter, luminescence, 48 h; response scale: scaled: vehicle 0%, 10 µM genistein 100%; Potency, µM (titrated, usually from 46.1 µM), for inactives: top-dose activation, most hits filed as activators; hit rate 1.1% among 380,000; AID 624202; further: nearly all actives have a fitted effect of over 80% in size
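MCF7-BRCA1-FFLuc cells, 2000/well in phenol-red-free MEM, attached 2 h then treated 48 h at 37 C. Luciferase luminescence read 15 min after reagent; normalized to genistein maximum activation (10microM) and DMSO, concentration-response fitted.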
Tb PFK KinaseGlo: orthogonal confirmation of T. brucei phosphofructokinase inhibitors | shares compounds with Tb PFK inh-1 | Tb PFK enzyme, ATP depletion, Kinase-Glo Plus luminescence | Potency, µM (series often up to 57.5 µM), for inactives: at the highest dose inhibition | hit rate 47% among 1,100; calls by dose curve; further: nearly all actives have a fitted effect of over 60% in size
Tb PFK inh-2: T. brucei PFK enzyme inhibition, hit validation. Potency, µM (doses to about 57.5 µM), inactives show at the highest dose activity change, negative = inhibition, usual class: inhibitors. hit rate 41% among 1,100. shares compounds with Tb PFK inh-1. AID 504637. purified T. brucei PFK, ADP-Glo luminescence, 45 min;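 further: plate controls were full PFK enzyme control for no effect and no enzyme control for full effect; nearly all actives have a fitted effect of over 60% in size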
* = called active by the depositor; ? = inconclusive; nt = no result shown. Hits are enriched below; roughly 3.9% of the tested compounds scored in any of these assays. Unless noted, the call rests on the fitted dose curve; in most records, active means well fitted curve in the direction sought with a large enough effect; inconclusive means small, poorly fitted or top-dose-only effect, or another doubt; inactive means no such curve, though single readings can be large; an effect the other way counts as inactive or inconclusive. Potency means the concentration at half of the fitted maximal effect.

SMILES	VDR inh	Tb PFK inh-1	PLK1 PBD inh	BRCA1 expr act	Tb PFK KinaseGlo	Tb PFK inh-2
O=C(CSC1=NS(=O)(=O)c2ccccc2N1)c1ccccc1	1%	?	-16%	72%	21µM*	?
O=C(N/N=C/c1ccc(O)c(O)c1O)/C(=C/c1ccc([N+](=O)[O-])cc1)NC(=O)c1ccccc1	?	24µM*	9.5µM*	-57%	3.4µM*	11µM*
COC(C/C=C/C=C/CC/C=C\CC(C)/C=C\C(=C/C(=O)O)CC(=O)O)/C(C)=C\C=C(/C)C(=O)O (centres undefined)	-9%	nt	nt	nt	nt	nt
CN1CCCCC1c1cccnc1 (centres undefined)	1%	nt	nt	nt	nt	nt
O=[N+]([O-])c1ccccc1CNc1ccc(F)c(Cl)c1	-7%	?	-10%	18%	21µM*	?
Cc1ccc(S(=O)(=O)N2CCOCC2)cc1C(=O)OCC(=O)Nc1ccc2[nH]c(=O)[nH]c2c1	3%	?	2%	4%	?	?
O=C(O)CCN1C(=O)c2ccc(NC(=O)Cc3ccc(Cl)cc3)cc2C1=O	0%	19µM*	5%	6%	?	27µM*
O=C(Cc1ccc(Br)cc1)N/N=C/c1cccnc1	12%	17µM*	-5%	14%	13µM*	?
CC1CCC(C(C)C)C(OC(=O)c2ccccc2N)C1 (centres undefined)	3%	nt	nt	nt	nt	nt
Cn1cnc2cc(NC(=O)c3ccc(Cl)cc3)ccc21	-4%	-1%	0%	?	nt	nt
COc1ccccc1CCNCc1cc2c(cc1[N+](=O)[O-])OCO2	17%	1%	-15%	7%	nt	nt
CN(C)C(CNC(=O)Cc1ccc(Br)cc1)c1ccccc1 (centres undefined)	-7%	-9%	-21%	17%	nt	nt
Cc1cc(SCc2ccc(Cl)c(Cl)c2)nc(=O)[nH]1	-1%	?	-4%	33%	12µM*	24µM*
O=C(Nc1cccc(OC(=O)N2CCOCC2)c1)N1CCOCC1	-9%	-3%	-3%	0%	nt	nt
O=[N+]([O-])c1ccc(C2CC(c3ccccc3)=Nc3ccccc3S2)cc1 (centres undefined)	?	?	-18%	-39%	7%	1%
O=C(Cc1ccc(Cl)cc1)Nc1ccc(S(=O)(=O)N2CCOCC2)cc1	-21%	21µM*	-20%	-31%	9.5µM*	27µM*
Cc1ccc(CC(=O)N2CCN(C)CC2)cc1	14%	2%	-3%	6%	nt	nt
C=CCNC(=O)N1CCc2[nH]c3ccc(F)cc3c2C1	2%	?	-18%	2%	?	?
C=CCN(C1=NCCN1)c1c(Cl)cccc1Cl	10%	nt	nt	nt	nt	nt
O=C(COC(=O)c1cc2c(s1)CCC2)Nc1ccc(F)cc1	-7%	11µM*	-27%	-1%	?	?
O=[N+]([O-])c1ccccc1CCl	-6%	-1%	-3%	-12%	nt	nt
Clc1cncc(N2CCNCC2)n1	1%	nt	nt	nt	nt	nt
C=CCN1CC[C@]23c4c5ccc(O)c4O[C@H]2[C@@H](O)C=C[C@H]3[C@H]1C5	0%	nt	nt	nt	nt	nt
Cc1[nH]c2c(Cl)cccc2c1CCN	10%	19µM*	-25%	2%	11µM*	11µM*
O=C(Cc1ccc(Cl)c(Cl)c1)Nc1cccc(S(=O)(=O)N2CCOCC2)c1	4%	21µM*	-4%	-57%	9.5µM*	17µM*
SMILES	VDR inh	Tb PFK inh-1	PLK1 PBD inh	BRCA1 expr act	Tb PFK KinaseGlo	Tb PFK inh-2
CCCCCCCCCCCCCCCCn1cc[n+](CC(C)=O)c1	-5%	?	-20%	-63%	-7%	-7%
CSCC[C@H](NC(=O)[C@H](Cc1ccccc1)NC(=O)CNC(=O)CNC(=O)[C@@H](N)Cc1ccc(O)cc1)C(=O)O	-1%	nt	nt	nt	nt	nt
N#Cc1cc2c(nc1SCC(=O)Nc1ccc(C(F)(F)F)cc1)C1CCN2CC1	-7%	nt	nt	nt	nt	nt
O=c1c2ccccc2nc(/C=C/c2ccccc2O)n1-c1ccc(Br)cc1	-19%	nt	nt	nt	nt	nt
Nc1nnc(Cc2ccc(Cl)c(Cl)c2)s1	-6%	19µM*	-21%	-15%	7.6µM*	19µM*
CCNS(=O)(=O)c1ccc(NC(=O)Cn2cc([N+](=O)[O-])cn2)cc1	-2%	12µM*	?	21%	12µM*	?
Cc1cc(-n2c(/C=C/c3cccs3)nc3ccccc3c2=O)ccc1Br	6%	nt	nt	nt	nt	nt
O=c1c2ccccc2nc(/C=C/c2ccc3c(c2)OCO3)n1-c1cccc(O)c1	-1%	5%	-9%	-30%	nt	nt
CC(=O)Nc1ccccc1C(=O)OCC(=O)c1ccccc1Cl	4%	5%	-3%	?	nt	nt
O=[N+]([O-])c1ccc(C2C3C(c4ccccc4)=NC4(CCCC4)N32)cc1 (centres undefined)	-17%	0%	-8%	-33%	nt	nt
N#CCCn1cc(C(=O)Nc2ccc([N+](=O)[O-])cc2)c(-c2ccccc2)n1	-11%	9%	1%	-6%	nt	nt
N[C@H](CCCCCP(=O)(O)O)C(=O)O	-1%	nt	nt	nt	nt	nt
NCC(=O)c1ccccc1	3%	nt	-9%	18%	nt	nt
O=C(Nc1cccs1)Nc1ccc(Br)cc1F	?	?	1%	-27%	?	?
O=C(C[n+]1ccn(CCCNP2(=O)C=C(c3ccccc3)OC(c3ccccc3)=C2)c1)c1ccccc1	-6%	12%	-5%	17%	nt	nt
CCNc1nc(NCC)n2c(SCC(=O)Nc3ccc(OC(F)F)cc3)nnc2n1	-14%	7.6µM*	-9%	-16%	5.4µM*	8.5µM*
Oc1ccc(/C=N/N=C/c2ccc(O)c(O)c2)cc1O	-7%	2.7µM*	-16%	-17%	?	?
Nc1ccccc1C(=O)OCC(=O)Nc1ccc(Br)cc1F	3%	2%	4%	2%	nt	nt
CCc1nnc(NC(=O)C(=O)NCCOC(=O)c2ccccc2Cl)s1	-1%	?	-4%	-2%	-29%	?
O=C(COc1ccc([N+](=O)[O-])cc1)Nc1ccc(S(=O)(=O)N2CCOCC2)cc1	-18%	?	-18%	-29%	21µM*	27µM*
O=C(Nc1ccccc1)N1CC[C@@]2(CCCNC2)C1	-22%	nt	nt	nt	nt	nt
Cc1[nH]c2ccccc2c1CN(C)C	5%	nt	nt	nt	nt	nt
